The text below walks through data of PubChem BioAssay AID626 (Vanderbilt High Throughput Screening Facility, 2007).

About 1,900 (3%) of roughly 64,000 compounds were called active.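 How the source made its calls: active means fluorescence rise, raw or as B-score row- and column-corrected plate score, outside the 99.7% band of its plate's samples, either direction; inactive means the rest.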 For the sample, actives were picked, then their nearest neighbours and some compounds at random.

For the assay, the system named is Muscarinic acetylcholine receptor M1. Description: direct activation of M1 receptor calcium signal – CHO-M1 cells, Fluo-4 calcium, agonist mode, primary screen (AID 626). As to conditions: Fluo-4 calcium fluorescence, at 10 µM, stronger effect = higher value.
Consider `CCOC(=O)c1ccc(Nc2cc(C)nc3nc(C)nn23)cc1`, for which the B-score was -0.0395 (inactive). Next, `CCOc1cccc(-n2nnnc2-c2ccc(OC)cc2)c1`: -0.152 (inactive); `Cc1nc2sc(C(c3ccco3)N3CCC4(CC3)OCCO4)c(O)n2n1` (configuration not stated): -0.0511 (inactive); `O=C(Nc1ccc2c(c1)OCCO2)c1ccncc1`: -0.637 (inactive). Next, `O=C1c2ccccc2-c2ncnc3c(N4CCOCC4)cc(N4CCOCC4)c1c23`: 2.4 (active); `CCCOC(=O)c1cc2ccccc2oc1=O`: -0.13 (inactive).

As for `CCOc1cccc(=O)c2c(C)n(CC3CCCO3)c(C)c12` (configuration not stated), the B-score was -0.504 (inactive). Then `CCCc1cc(=O)oc2c(C)c(O)c(CN3CCCCC3)cc12`, with 0.177 (inactive); and `C(=N\n1cnnc1)/c1cccnc1`, with 7.81 (active); and `Cn1c(=NC(=O)CSCC(=O)N2CCCCC2)sc2ccccc21`, with -0.071 (inactive).

For `COc1ccc2c(c1)C=CC1(O2)N(CCO)c2ccccc2C1(C)C` (configuration not stated), the B-score was 0.737 (inactive). Consider `COC(=O)c1ccc(CSc2nc3ccccc3c(=O)n2-c2cccc(OC)c2)o1`, for which the B-score is 3.63 (active). Next, `CCCCn1c(SCC(=O)NCC2CCCO2)nc2ccc(N3CCOCC3)cc2c1=O` (configuration not stated): 0.658 (inactive); `COc1ccc(OC)c(S(=O)(=O)N(C)CC(=O)N2CCN(c3ccccc3)CC2)c1`: 0.148 (inactive).

With `CCOC(=O)C1CCN(C(=O)c2oc3ccc(S(=O)(=O)N4CCCCCC4)cc3c2C)CC1`, the B-score was 1.57 (inactive). Next, `CCn1c(Cc2ccccc2)nnc1SCC(=O)Nc1ccccc1`: -0.0339 (inactive). Take `CCOc1ccc2nc(NCCNS(=O)(=O)c3ccccc3)c(C#N)cc2c1`: the B-score is -0.354 (inactive). Then `O=C1CCCN1CCCNc1ncnc2c1[nH]c1ccccc12`, with -0.55 (inactive); and `CCOc1ccc(NC(=O)CC2NCCNC2=O)cc1` (configuration not stated), with 0.571 (inactive). Then `O=C(Nc1ccc(-c2nnc(-c3ccccc3)o2)cc1)C1CCCO1` (configuration not stated), with 0.124 (inactive); and `O=C(Nc1ccccc1N1CCN(C(=O)c2ccccc2)CC1)c1ccc2c(c1)OCO2`, with 2.96 (active). For the compound `COc1ccc(NS(=O)(=O)c2ccc(NC(C)=O)cc2)cc1OC`, the B-score is 0.127 (inactive).

`Cc1nnc(SCCCn2c(N3CCCCC3)nc3c2c(=O)[nH]c(=O)n3C)s1`: the B-score was -0.0644 (inactive). Then `Cc1ccc(N2CCN(S(=O)(=O)c3ccc(F)cc3)CC2)c(C)c1`, with 1.76 (inactive). Next, `COc1ccc(CNC(=O)c2cc3c(=O)n4ccccc4nc3n(CC3CCCO3)c2=N)cc1` (configuration not stated): 0.00619 (inactive). Next, `COc1ccccc1NC(=O)CSc1nnc(Cn2nnc(-c3ccccc3)n2)n1-c1ccccc1`: 2.12 (active); `CCOc1cc(C2C(C(=O)OC)=CN(C3CCCC3)C=C2C(=O)OC)cc(Br)c1O`: -0.323 (inactive); `COc1ccccc1NC(=O)CSc1nc2sc(C)c(C)c2c(=O)n1Cc1ccco1`: -1.75 (inactive).

On to `c1cnc(NC2C3CC4CC(C3)CC2C4)nc1` (configuration not stated), for which the B-score is 2.24 (inactive).

`CCOC(=O)NCc1ccc2c(c1)OCO2`: the B-score was 0.801 (inactive). With `COc1ccccc1OCCC(=O)OCC(=O)NC(=O)NC(C)(C)C`, the B-score is -0.0604 (inactive). Next, `Cc1ccc2cc(C#N)c(SCC(=O)NCC3CCCO3)nc2c1C` (configuration not stated): 0.58 (inactive); `COC(=O)c1cc(C(=O)CSc2nc(C)cc(C)n2)ccc1O`: -0.00415 (inactive). Then `Cc1ccc2oc(=O)c3cnn(CC(=O)N4CCN(c5ccccn5)CC4)c3c2c1`, with 7.39 (active); and `Cc1nc2ccccc2c2oc(C(=O)NCCCN3CCC(C)CC3)cc12`, with 0.3 (inactive); and `CCOc1ccc(NCCC(=O)c2ccc3c(c2)OCO3)cc1`, with -0.0168 (inactive).

For the compound `Cc1ccc(S(=O)(=O)Nc2ccc3ncccc3c2)cc1`, the B-score is 3.16 (active). Then `OCCCN1c2ccccc2Nc2nnc(-c3ccccc3)cc21`, with 2.37 (inactive).

Take `O=C(Nc1nnc(CCc2ccccc2)s1)C1CCCO1` (configuration not stated): the B-score was -0.799 (inactive). Next, `COc1ccccc1N1CCN(C(=O)c2cc(-c3ccc(Cl)c(Cl)c3)on2)CC1`: -0.0802 (inactive); `COc1ccccc1CNC(=O)CCCNS(=O)(=O)c1cccc2nsnc12`: -0.144 (inactive); `O=C(C1CCC1)N1CCc2cc(S(=O)(=O)NCc3cccnc3)ccc21`: -2.04 (inactive). Next, `CCOc1ccc(NC(=O)N2CC=C(n3c(=O)[nH]c4ccccc43)CC2)cc1`: 3.49 (active); `COc1ccc(C(c2nnnn2C2CCCCC2)N2CCN(c3ccccc3F)CC2)cc1` (configuration not stated): -0.721 (inactive); `N#CCCN1CCN(S(=O)(=O)c2ccc(S(=O)(=O)N3CCCC3)cc2)CC1`: 0.0676 (inactive). Next, `CN(C)S(=O)(=O)c1cccc(C(=O)Nc2cccnc2)c1`: 0.0444 (inactive).

Turning to `Nc1nnc(SCCN2C(=O)c3ccccc3S2(=O)=O)s1`, the B-score is 1.12 (inactive). Take `COc1ccc(CCn2c(-c3ccco3)nc3nc4ccccc4nc32)cc1OC`: the B-score was 5.87 (active). Next, `O=S1(=O)CC(NCc2ccccc2)C(Nc2ccc(Cl)cc2)C1` (configuration not stated): -0.0591 (inactive). Next, `c1ccc(CSc2nnc(-c3ccco3)n2Cc2ccccc2)cc1`: 1.61 (inactive).

Regarding `CCSc1nc(C)nc2c1oc1ccccc12`, the B-score was 0.362 (inactive).

For the compound `CCC(Oc1ccccc1)C(=O)NCc1cccnc1` (configuration not stated), the B-score was -0.899 (inactive). Next, `Fc1ccc2[nH]c3c(N4CCN(Cc5ccc6c(c5)OCO6)CC4)ncnc3c2c1`: 6.32 (inactive); `COc1ccc(-c2c3c(=O)n(C)c(=O)n(C)c3cn2-c2cccc(OC)c2)cc1`: 0.091 (inactive); `OCc1nc(CO)n(Cc2ccccc2)n1`: -0.345 (inactive). Then `Cc1nc(CNS(=O)(=O)c2ccc(Oc3ccccc3)cc2)cs1`, with 3.97 (active); and `CC1=C2C(=O)OC(c3ccoc3)C2(C)CCC1` (configuration not stated), with -1.22 (inactive); and `O=C(Oc1ccc2c(c1)CCC2)N1CCOCC1`, with -0.594 (inactive). Then `O=C(CSc1nnc(-c2ccco2)n1Cc1ccccc1)NC(=O)NCc1ccco1`, with 2.23 (active); and `CCOC(=O)c1cc(-c2ccc(Cl)s2)nc2c1c(C)nn2C`, with 0.0112 (inactive); and `O=C(CC1Oc2ccccc2NC1=O)NCCCN1CCN(Cc2ccccc2)CC1` (configuration not stated), with -0.153 (inactive).

As to `Cc1nc2nc(CSc3nc4ccccc4s3)cc(=O)n2[nH]1`, the B-score was 0.684 (inactive).

In the case of `Fc1ccc2[nH]c3c(N4CCSCC4)ncnc3c2c1`, the B-score was 12.1 (active). Next, `O=C(c1ccccc1)N1CCN(C(=O)N2CCCCC2)CC1`: -0.157 (inactive); `COCCNC(=O)C(c1ccc(C)o1)N(Cc1ccccc1)C(=O)Cn1nnc2ccccc21` (configuration not stated): -0.295 (inactive). Then `CCOc1cc(-c2nc3cc(C)ccn3c2NCC2CCCO2)ccc1O` (configuration not stated), with 5.56 (active); and `CCc1nc(N2CCN(c3nc(C)cc(C)n3)CC2)c2oc3ccccc3c2n1`, with 0.00663 (inactive).

As for `CCn1c(NCCc2ccc(OC)c(OC)c2)nc2c1c(=O)n(C)c(=O)n2C`, the B-score is 3.33 (active). Then `COc1ccccc1OCCOc1ccc(/C=N/n2cnnc2)cc1`, with -1.48 (inactive).

As to `CC1(C)CC(CCC(=O)Nc2ccccc2Cl)C(=O)O1` (configuration not stated), the B-score was 0.285 (inactive).

Consider `COc1ccc(-c2nnco2)cc1OC`, for which the B-score is 0.77 (inactive). Take `CC(NC(=O)CSc1nc2c(cc1C#N)CN(C)CC2)c1ccccc1` (configuration not stated): the B-score is 6.81 (active).

In the case of `O=C(NCc1ccco1)c1cnn2c(C(F)(F)F)cc(-c3ccco3)nc12`, the B-score is 0.0458 (inactive).

As to `COc1cc(NS(=O)(=O)c2ccccc2)ccc1-n1nc(C)cc1C`, the B-score was -0.04 (inactive).

As for `Cc1cccc2cc(CN(Cc3nnnn3Cc3ccccc3)C3CCCC3)c(=O)[nH]c12`, the B-score was 0.299 (inactive). Then `COc1ccccc1Cc1nc(-c2ccc(C)cc2)no1`, with 3.86 (active); and `CCC(=O)Nc1ccc(C(=O)Nc2ccc3c(c2)C(=O)N(CC2CCCO2)C3=O)cc1` (configuration not stated), with 0.81 (inactive). For the compound `Cc1cc(NC(=O)CCC2COc3ccccc3O2)no1` (configuration not stated), the B-score was -0.76 (inactive).

Regarding `Cc1ccc(C(=O)COc2cccc(NC(=O)c3ccco3)c2)cc1`, the B-score is 1.03 (active). Regarding `O=C(CC1Nc2ccccc2NC1=O)Nc1ccccc1` (configuration not stated), the B-score was 3.46 (active). Next, `Cc1cc(NC(=O)COC(=O)c2ccc(F)c(S(=O)(=O)N3CCOCC3)c2)no1`: 0.164 (inactive); `CCOc1cc(NC(=O)c2ccco2)c(OCC)cc1NC(=O)COc1ccccc1`: 0.0561 (inactive). For `COc1cccc2c(C)c(C(=O)O)[nH]c12`, the B-score was -2.07 (active). Next, `Cc1cc(OCCN2CCCC2)ccc1C(C)C`: -1.57 (inactive); `Cn1c(=O)c2c(nc(NCCc3ccccc3)n2Cc2ccccc2)n(C)c1=O`: -0.39 (inactive); `O=C(NCCC1=CCCCC1)C1CCN(Cc2cnn(-c3ccccc3)c2-n2cccc2)CC1`: 3.61 (active). Consider `COc1ccccc1CNC(=O)C1CCCN(S(=O)(=O)c2cccc3cccnc23)C1` (configuration not stated), for which the B-score is 0.00364 (inactive). For `CCOC(=O)c1sc(NC(=O)CSc2ncccn2)c(C#N)c1C`, the B-score is 0.288 (inactive). Next, `CCOc1ccc(NC(=O)Nc2cc(C)on2)cc1`: -2.11 (inactive); `CC12C(=O)N(n3cnnc3)C(=O)C1C1C=CC2C1` (configuration not stated): 0.0714 (inactive). With `COc1ccccc1N1CCN(C(=O)c2cc(-c3ccc(Br)cc3)on2)CC1`, the B-score was -0.734 (inactive).

On to `CCOC(=O)CSc1nc2c(sc(=S)n2CCc2ccccc2)c(=O)n1Cc1ccco1`, for which the B-score was 7.17 (active).

On to `O=S(=O)(Nc1ccc2nc(-c3ccco3)[nH]c2c1)c1ccccc1`, for which the B-score was -0.0329 (inactive). Then `CC(=O)Nc1ccc(S(=O)(=O)NCCc2ccccc2)cc1`, with -0.0675 (inactive).

In the case of `O=C(CNS(=O)(=O)c1ccc(Br)s1)NCc1ccc2c(c1)OCO2`, the B-score is -0.057 (inactive). Consider `CN1CCN(S(=O)(=O)c2ccc(NC(=O)c3ccco3)cc2)CC1`, for which the B-score is 0.741 (inactive). Next, `FC(F)(F)COc1nc(N2CCCCC2)nc(N2CCNCC2)n1`: 6.73 (active).
